# Only some compounds are listed: those with a hit (about 11% of all), similar ones and a draw of the others.
# HttQ103 aggreg = reduces HttQ103-GFP aggregates in PC12 cells | PC12 HttQ103-GFP aggregates, Acumen cytometry, 40 h | Potency, µM (doses to about 46.1 µM), for inactives: at the highest dose activity change, negative = inhibition, actives largely listed as inhibitors | actives 1.1% (n = 220,000) | AID 1688; also: potency is read from the fitted curve at half-maximal effect; % is scaled to controls: 0 for no effect and ±100 for the full control effect; nearly all actives have a fitted effect of over 60% in size
#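 Aggregate formation scored by laser-scanning cytometer (488 excitation, 500–530 emission) in lysed PC12 cells expressing Q103-GFP after 100 nM tebufenozide induction; library tested in dose series, with ATPLite reagent added in the multiplex.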
# CBFb-RUNX1 inh = CBF-beta/RUNX1 interaction disruption | Q01196+Q13951 | AlphaScreen CBFb-His/RUNX1-biotin binding, biochemical | Potency, µM (highest dose often 59.8 µM), for inactives: at the highest dose activity, negative = inhibition, most hits filed as inhibitors | 230,000 tested, under 10 active | AID 1477; also: % of control where 0% means no effect
# Target sequence (Q01196 whole entry, looked up): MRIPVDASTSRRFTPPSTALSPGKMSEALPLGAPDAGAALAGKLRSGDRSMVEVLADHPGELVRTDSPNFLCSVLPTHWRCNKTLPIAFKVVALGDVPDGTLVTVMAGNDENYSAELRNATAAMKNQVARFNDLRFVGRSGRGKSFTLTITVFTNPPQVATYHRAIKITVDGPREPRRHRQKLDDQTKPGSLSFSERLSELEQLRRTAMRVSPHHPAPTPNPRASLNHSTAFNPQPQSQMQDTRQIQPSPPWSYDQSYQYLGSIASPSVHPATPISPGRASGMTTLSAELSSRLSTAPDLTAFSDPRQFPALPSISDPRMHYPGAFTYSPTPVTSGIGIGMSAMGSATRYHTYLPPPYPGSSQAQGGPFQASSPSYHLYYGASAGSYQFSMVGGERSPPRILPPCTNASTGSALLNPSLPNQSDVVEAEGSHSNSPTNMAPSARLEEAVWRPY
# Target sequence (Q13951 whole entry, looked up): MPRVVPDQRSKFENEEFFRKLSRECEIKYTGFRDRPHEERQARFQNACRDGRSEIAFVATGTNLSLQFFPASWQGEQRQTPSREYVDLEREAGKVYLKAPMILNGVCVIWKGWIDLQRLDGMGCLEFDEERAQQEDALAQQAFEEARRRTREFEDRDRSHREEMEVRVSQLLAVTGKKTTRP
#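 Interaction loss through any mechanism counts as activity. Pre-formed complex of His-CBF-beta and biotin-RUNX1 (30 nM apiece) is incubated with compound 15 min, then with 50 ng nickel and 50 ng streptavidin beads for 90 min before AlphaScreen detection.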
# PNC inhibitor = blocks assembly of the perinucleolar compartment | actives 3.1% (n = 140,000) | AID 2417 | activity change (PNC), negative = inhibition, % at 10 µM | PC3M PTB-GFP, PNC prevalence imaging, 16 h; active compounds read low;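 active = readout at or below -70, meaning at least 70% loss of cells showing the perinucleolar compartment, a nuclear body marking cancer cells; inconclusive = readout between -30 and a set limit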;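 also: plate controls were DMSO wells for no effect and camptothecin positive control wells for full effect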
#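 PC3M cells stably expressing PTB-GFP, 750–1000 cells/well, treated 16 h at 37 °C with compound (23 nl of library stock), in duplicate. After paraformaldehyde fixation and Hoechst stain, imaged at 20x; PNC prevalence scored by image analysis.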
# ALDH1A1 block = inhibitors of human aldehyde dehydrogenase 1A1 | Potency, µM (top dose mostly 75.3 µM), without a hit: top-dose activity, negative = inhibition, usual class: inhibitors | P00352 | AID 1030 | Purified ALDH1A1, NADH fluorescence, propionaldehyde substrate | actives 7.3% (n = 220,000); active = well fitted inhibition curve with a large enough effect, not every such curve was filed as active; inconclusive = small, poorly fitted or top-dose-only effect, or another doubt; inactive = no such curve, though single readings can be large or run the other way;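 also: potency is read from the fitted curve at half-maximal effect; plate controls were no enzyme wells and a reference inhibitor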
# HPGD inh = inhibitors of human 15-hydroxyprostaglandin dehydrogenase (HPGD); P15428; purified HPGD, NADH fluorescence kinetic, PGE2 substrate; Potency, µM, without a hit: top-dose activity change, negative = inhibition, usual class: inhibitors; actives 4.3% (n = 150,000); AID 894; active = well fitted inhibition curve with a large enough effect, not every such curve was filed as active; inconclusive = small, poorly fitted or top-dose-only effect, or another doubt; inactive = no such curve, though single readings can be large or run the other way; also: potency is read from the fitted curve at half-maximal effect; % is scaled to controls: 0 for no effect and ±100 for the full control effect
#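 20 nM HPGD preincubated 15 min at room temperature with compound in 50 mM Tris-HCl pH 8, 0.01% Tween 20. Started with 1 mM NAD+ and 30 uM prostaglandin E2; NADH fluorescence (360/450 nm) read 5 times over 30-s intervals, last minus first.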
# HTT cytoprotect = Huntington cell model cytoprotection by ATP luminescence | PC12 HTT-Q103 induced, cytoprotection, ATP luminescence, 40 h | Potency, µM (doses to about 56.4 µM), inactives show cytoprotection (ATP increase), actives largely listed as activators | actives 0.14% (n = 230,000); also: potency is read from the fitted curve at half-maximal effect; % of control where 0% means no effect; nearly all actives have a fitted effect of over 45% in size
#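 PC12 cells stably carrying ecdysone-inducible Htt exon 1 (Q103)–GFP were induced with 100 nM tebufenozide (final) alongside library compounds in a dose series. Cytoprotection was scored as retained ATP by ATPlite luminescence.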
# The depositor's hits bear a star; ? = inconclusive; . = no result shown; [ ] = dose if it differs, or a comment. Unless noted, calls follow the shape of the dose curve; as a rule, active = well fitted curve in the direction sought with a large enough effect; inconclusive = small, poorly fitted or top-dose-only effect, or another doubt; inactive = no such curve, though single readings can be large; an effect the other way counts as inactive or inconclusive.
SMILES,HttQ103 aggreg,CBFb-RUNX1 inh,PNC inhibitor,ALDH1A1 block,HPGD inh,HTT cytoprotect
COCC(C)n1c(SCC(=O)N2CCc3ccccc3C2)nc2ccccc2c1=O (configuration not stated),?,-2%,-121*,-13%,-12%,-6%[10 µM]
C=CC(=O)OCCCC,.,7%[21.7 µM],.,5%,?,-6%
O=C(NCCSc1ccccc1)c1ccccc1,-7%,6%,17,-2%,-28%,1%
Cc1cc2c(cc(C(=O)OCC(=O)NCc3cccs3)n2C(C)C)o1,?,-6%,7,19µM*,-21%,-17%[1.9 µM]
COc1cc(C)nc(N2CCCC(C(=O)Nc3cccc(Cl)c3Cl)C2)n1 (configuration not stated),25%,1%,-87*,6%,-10%,2%
CSCC[C@H](NC(=O)Nc1ccc(S(N)(=O)=O)cc1)C(=O)O,4%[9.22 µM],4%,.,.,.,19%[10 µM]
O=C(CN1CCOCCOCCOCCOCC1)Nc1ccccc1,-4%,10%,4,?,-7%,17%[10 µM]
Cc1ccc(NC(=O)/C=C\C(=O)O)c([N+](=O)[O-])c1,11%,-3%,-6,13µM*,-7%,17%[10 µM]
CCOC(=O)c1ccc(N2C(=O)C3CC=C(C)CC3C2=O)cc1 (configuration not stated),-3%,4%,-19,?,-14%,-15%
CCOC(=O)N1CCN(C(=O)COc2cc(C)c(Cl)c(C)c2)CC1,38%[9.22 µM],-5%,.,5%,.,35%[10 µM]
COc1ccc(N2CCc3c(C)nc4c(OC)cccc4c32)cc1,-16%,12%,.,28µM*,.,-124%
COc1cc(NS(C)(=O)=O)c(OC)cc1NC(=O)c1ccccc1,-16%,2%,?,25µM*,-7%,-3%[0.074 µM]
CC(Sc1n[nH]c(N)n1)C(=O)Nc1cccc(S(=O)(=O)N2CCOCC2)c1 (configuration not stated),7%,9%,.,10%,.,-20%
CCOC(=O)[C@]1(C(NC(=O)OC)c2cccc(F)c2)CCCC1=O (some centres not stated),.,3%[13.1 µM],.,15%[13.5 µM],.,-19%[10 µM]
COC(=O)N1CCC2(CCCN(c3ccccn3)C2)CC1,.,.,.,-91%,?,25%
O=C1NCCCC2c3c(cc(Br)c(O)c3Br)OC12N1CCOCC1 (configuration not stated),20%,5%,-2,3.2µM*,32µM*,-12%[0.074 µM]
C1CCC(c2nn3c(-c4n[nH]c5c4CCC5)nnc3s2)CC1,-14%,-5%,?,?,.,-23%
O=C(c1cc(-c2ccc(Cl)c(Cl)c2)on1)N1CCCC1,-2%,-2%,10,13%,-10%,2%
CCN(CC)CCOC(=O)c1cccnc1,7%,.,.,.,.,18%
CCn1c(SCC(=O)N2CCCc3ccccc32)nnc1-c1ccco1,2%,2%,-9,22µM*,-11%,7%
C[C@H](C(=O)c1ccncc1)c1ccccn1,.,.,.,3%[13.5 µM],-15%,-12%[10 µM]
COc1cc(OC)c(C(=O)COc2ncnc3ccccc23)c(OC)c1,-12%,3%,?,16µM*,-2%,-15%[10 µM]
C/C=C/C1=Cc2ccccc2C(CC(=O)OC)N1C(=O)OC (configuration not stated),.,1%[13.1 µM],.,0%[13.5 µM],-5%,-21%[10 µM]
NNC(=O)/C(=N/Nc1ccccc1)S(=O)(=O)c1ccc(Cl)cc1,?,-28%,?,13µM*,-18%,.
O=C(c1cccs1)[C@@H]1[C@@H]2C(=O)N(Cc3ccc4c(c3)OCO4)C(=O)[C@@H]2C2c3ccccc3C=CN21 (some centres not stated),15%,-12%,8,14µM*,?,12%
SMILES,HttQ103 aggreg,CBFb-RUNX1 inh,PNC inhibitor,ALDH1A1 block,HPGD inh,HTT cytoprotect
NNC(=O)CSCc1nc(-c2ccc(Cl)cc2)cs1,-16%[9.22 µM],2%,.,0.71µM*,.,8%[10 µM]
C=CCn1c(SCC(=O)N2CCc3ccccc3C2)nc2ccccc2c1=O,-20%,8%,6,13µM*,-27%,-46%
COc1ccccc1NC(=O)Nc1cccnc1,8%[9.22 µM],-12%,.,-8%,.,-1%[10 µM]
CS(=O)(=O)N(Cc1ccc(F)cc1)Cc1nc2ccccc2c(=O)[nH]1,0%,8%,24,25µM*,-1%,-3%
COC(=O)c1nn2c(C(F)(F)F)cc(-c3ccc(Br)o3)nc2c1Br,10%[9.22 µM],2%,-18,14µM*,-8%,-27%
C=CCNC(=O)COc1cc(C)cc(C)c1C,2%,4%,.,1%,.,-28%
CC(C)OC(=O)CC12CN3CN(C1)CC(CC(=O)OC(C)C)(C3)C2=O,-6%,9%,?,2.5µM*,-1%,-3%[10 µM]
Oc1c(N=NC(=S)Nc2ccccc2F)c2ccccc2n1Cc1cccc(Cl)c1,?,?,.,0.4µM*,.,-5%
COC(=O)c1ccc(C(NC(=O)OCc2ccccc2)/C(F)=C/[C@@H](C)C(=O)NCc2cccnc2)cc1 (some centres not stated),.,2%,.,-9%,-8%,0%
CC(=O)NCc1nc2ccccc2n1Cc1ccccc1F,19%,6%,-4,6%,-8%,-7%
Clc1ccc(N=c2ssnc2Cl)cc1,?,?,26,1.1µM*,1.8µM*,.
CCCCCCC#CC1C=CC(OC(C)=O)C(COC(C)=O)O1 (configuration not stated),.,15%[13.1 µM],.,3.2µM*,.,-8%[10 µM]
COc1ccc(N2CCN(C(=O)CSc3ccccc3)CC2)cc1,8%,0%,17,?,-8%,-9%
O=C(CCCn1c(=O)[nH]c2cc(Cl)ccc2c1=O)NCC1CCCO1 (configuration not stated),-4%,4%,-119*,-7%,-15%,26%[10 µM]
CCn1cc(C(=O)O)c(=O)c2cc(F)c(N3CCN(S(=O)(=O)c4ccc(NC(=O)OC)cc4)CC3)cc21,32µM*,-1%,?,?,?,-11%[10 µM]
Cc1cc(C)n(CCc2nc(-c3ccc(F)cc3)cs2)n1,-16%,0%,50,3%,25µM*,-13%[10 µM]
CO[C@H]1COC(=O)C/C=C\[C@@H](C)COC(=O)[C@@H](CCSC)NC(=O)C/C=C\[C@@H]1C,.,17%[13.1 µM],.,4%[13.5 µM],.,-37%[10 µM]
COc1ccc(C(=O)N/N=C/c2cc3ccccc3[nH]c2=S)cc1,-28%,?,-27,1.4µM*,1.3µM*,-3%[10 µM]
CC(=O)NCCNc1nc(-c2ccccc2Cl)nc2ccccc12,.,.,.,?,-10%,-15%
